Where “and” joins values, the source holds several entries; their conditions need not be identical. Equal values may be shown once. Inconclusive results are not listed. Calls of active or inactive are those of the source. Unless noted, calls follow the shape of the dose curve; as a rule, active = well fitted curve in the direction sought with a large enough effect; inconclusive = small, poorly fitted or top-dose-only effect, or another doubt; inactive = no such curve, though single readings can be large; an effect the other way counts as inactive or inconclusive.
Tests used:
[1] = molecular target: Glucocorticoid receptor (Homo sapiens) (UniProt P04150); experiment: qHTS assay for small molecule antagonists of glucocorticoid receptor signaling (AID 588533; active = well fitted inhibition curve with a large enough effect in the signal ratio, with a control signal flat, not every such curve was filed as active; the % refers to the signal ratio; also: % is scaled to controls: 0 for no effect and ±100 for the full control effect)
How it was run: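 Antagonist-mode qHTS: compound titrations added to GRE-bla HeLa cells, then dexamethasone 2 nM final; 18 h, 37 C. CCF4 FRET fluorescence normalized to dexamethasone and DMSO; IC50 from Hill fit.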

[2] = qHTS assay for small molecule antagonists of peroxisome proliferator-activated receptor delta signaling (AID 588535; active = well fitted inhibition curve with a large enough effect in the signal ratio, with a control signal flat, not every such curve was filed as active; the % refers to the signal ratio;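 as to max response: cells co-treated with a PPAR-delta agonist as stimulator during compound exposure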); conditions: HEK293T PPARd-UAS-bla, beta-lactamase FRET ratio, 18 h; 460 nm channel
How it was run: (§1)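 Beta-lactamase reporter read-out (405 nm excitation, 460/530 nm emission) after CCF4 loading for 2 hrs at RT. HEK293T PPAR-delta-UAS-bla cells, 2% charcoal/dextran FBS, compounds for 18 hrs at 37 C. Hill fit gave IC50 and efficacy.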

[3] = molecular target: Peroxisome proliferator-activated receptor delta (Homo sapiens) (UniProt Q03181); experiment: as above
How it was run: as §1

[4] = molecular target: Peroxisome proliferator-activated receptor gamma (Homo sapiens) (UniProt P37231); experiment: qHTS assay for small molecule agonists of peroxisome proliferator-activated receptor gamma signaling (AID 588536; active = well fitted curve in the direction sought with a large enough effect in the signal ratio, with a control signal flat, not every such curve was filed as active; the % refers to the signal ratio;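 also: 0% = DMSO basal wells and 100% = rosiglitazone at 2 µM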)
How it was run: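 Beta-lactamase reporter read-out: CCF4 fluorescence (ex 405, em 460/530 nm) after 2 h at RT. HEK293 GeneBLAzer cells were treated for 16 h at 37 C. Hill fits gave EC50 and efficacy versus 2 uM rosiglitazone (100%) and DMSO (0%).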

[5] = molecular target: Peroxisome proliferator-activated receptor gamma (Homo sapiens) (UniProt P37231); experiment: qHTS assay for small molecule antagonists of peroxisome proliferator-activated receptor gamma signaling (AID 588537; active = well fitted inhibition curve with a large enough effect in the signal ratio, with a control signal flat, not every such curve was filed as active; the % refers to the signal ratio;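 also: reporter cells co-stimulated with 50 nM rosiglitazone agonist during compound treatment; % of control where 0% means no effect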)
How it was run: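 Read-out: CCF4 fluorescence (ex 405, em 460/530 nm) after 2 h at RT. Cells were HEK293 carrying a UAS-bla reporter and treated 16 h at 37 C with compound plus rosiglitazone (50 nM final). Normalized to rosiglitazone and DMSO.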

[6] = molecular target: Vitamin D3 receptor (Homo sapiens) (UniProt P11473); experiment: qHTS assay for small molecule antagonists of vitamin D receptor signaling (AID 588541; calls by dose curve;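 also: receptor activated by calcitriol during compound treatment; series mostly up to about 77 µM; % is scaled to controls: 0 for no effect and ±100 for the full control effect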)
How it was run: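 VDR-UAS-bla HEK293T cells in 2% charcoal-stripped FBS were stimulated with 1-alpha,25-dihydroxyvitamin D3 (3 nM final) plus compound for 16 h at 37 C. The beta-lactamase CCF4 readout was normalized to 50 nM agonist and DMSO, and Hill fits gave IC50.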

[7] = molecular target: Vitamin D3 receptor (Homo sapiens) (UniProt P11473); experiment: qHTS assay for small molecule agonists of vitamin D receptor signaling (AID 588543; calls by dose curve;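 also: 0% = DMSO basal and 100% = reference agonist control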)
How it was run: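 qHTS in agonist mode: compound titrations stimulate a VDR-driven β-lactamase reporter in HEK293T cells over 16 h at 37 °C. Response normalized to 50 nM 1α,25-dihydroxyvitamin D3 = 100%, DMSO = 0%; Hill fitting gives EC50 and maximal response.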

[8] = qHTS assay for small molecule agonists of retinoid X receptor alpha signaling (AID 588544; calls by dose curve;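 as to activation: 0% = DMSO basal wells and 100% = reference agonist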); conditions: HEK293T RXRa-UAS-bla, beta-lactamase reporter, 18 h; 530 nm emission
[9] = molecular target: Retinoic acid receptor RXR-alpha (Homo sapiens) (UniProt P19793); experiment: as above
[10] = molecular target: Thyroid hormone receptor beta (Homo sapiens) (UniProt P10828); experiment: qHTS assay for small molecule agonists of thyroid hormone receptor beta signaling (AID 588545; calls by dose curve)
How it was run: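 HEK 293 TR-UAS-bla; agonist mode; 18 hrs, 37 C; CCF4, ex 405/em 460 and 530 nm; norm. T3 10 nM = 100%, DMSO = 0%; Hill fit → EC50, efficacy.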

[11] = qHTS assay for small molecule antagonists of retinoid X receptor alpha signaling (AID 588546; active = well fitted inhibition curve with a large enough effect in the signal ratio, with a control signal flat, not every such curve was filed as active; the % refers to the signal ratio;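 also: cells stimulated with 9-cis-retinoic acid as agonist; % is scaled to controls: 0 for no effect and ±100 for the full control effect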); conditions: HEK293T RXRa-UAS-bla, beta-lactamase ratio, antagonist mode; measured here: W530 green channel, cytotoxicity proxy
How it was run: (§2)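 Beta-lactamase reporter inhibition, read as CCF4 fluorescence ratio (ex 405, em 460/530 nm) after 2 h at RT. HEK293T UAS-bla cells, 2500/well, were stimulated with 9-cis-RA at 500 or 100 nM final alongside test compound for 18 h at 37 C.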

[12] = molecular target: Retinoic acid receptor RXR-alpha (Homo sapiens) (UniProt P19793); experiment: as above; conditions: HEK293T RXRa-UAS-bla, beta-lactamase ratio, antagonist mode
How it was run: as §2

[13] = molecular target: Thyroid hormone receptor beta (Homo sapiens) (UniProt P10828); experiment: qHTS assay for small molecule antagonists of thyroid hormone receptor beta signaling (AID 588547; active = well fitted inhibition curve with a large enough effect in the signal ratio, with a control signal flat, not every such curve was filed as active; the % refers to the signal ratio;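 also: cells stimulated with 0.4 nM T3 agonist during compound exposure; series mostly up to about 77 µM; % is scaled to controls: 0 for no effect and ±100 for the full control effect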); conditions: TR-UAS-bla HEK293, beta-lactamase ratio, antagonist mode, 18 h
How it was run: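 TR-UAS-bla GripTite HEK293 cells in 2% charcoal/dextran FBS medium; compounds 0.59 nM to 92 uM with T3 at 0.4nM final, 18 h at 37 C. Beta-lactamase read by CCF4 fluorescence (460/530 nm); Hill fits gave IC50 and efficacy.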

[14] = molecular target: Voltage-gated inwardly rectifying potassium channel KCNH2 (Homo sapiens) (UniProt Q12809); experiment: qHTS Assay for Small Molecule Inhibitors of the Human hERG Channel Activity (AID 588834);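 also: U2OS cells transduced with hERG by BacMam; top concentration of the series differs between compounds; % is scaled to controls: 0 for no effect and ±100 for the full control effect; lower thallium flux fluorescence means stronger hERG block; nearly all actives have a fitted effect of over 50% in size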
How it was run: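 Cells were infected with hERG-BacMam virus for 4 hrs at room temperature, grown overnight, then seeded at 2000/well. After dye loading and roughly 10 min compound treatment, thallium influx was triggered and fluorescence recorded.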

[15] = molecular target: Glucocorticoid receptor (Homo sapiens) (UniProt P04150); experiment: qHTS assay for small molecule agonists of glucocorticoid receptor signaling (AID 588532; active = well fitted curve in the direction sought with a large enough effect in the signal ratio, with a control signal flat; the % refers to the signal ratio;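 also: 100% = dexamethasone at 0.1 µM and 0% = DMSO only wells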); conditions: HeLa MMTV-bla, beta-lactamase ratio, agonist, 18 h; stronger effect = higher value; percent of dexamethasone control, DMSO zero
How it was run: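 MMTV-bla HeLa beta-lactamase reporter cells in 1% charcoal/dextran FBS medium, compounds up to 92 uM for 18 h at 37 C, CCF4 readout; normalized to 0.1 uM dexamethasone (100%), EC50 and efficacy from Hill fits.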

[16] = molecular target: Luciferin 4-monooxygenase (Photinus pyralis) (UniProt P08659); experiment: Biochemical firefly luciferase enzyme assay for NPC (AID 624030);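 also: purified P. pyralis luciferase at 10 nM with luciferin and ATP substrate; series mostly up to about 59 µM; 0% = DMSO and -100% = full luciferase inhibition by PTC124 control; nearly all actives have a fitted effect of over 70% in size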
How it was run: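 Purified P. pyralis luciferase at 10 nM in 50 mM Tris Acetate (final), luminescence read within 5 minutes of enzyme addition to compounds. Activity normalised to PTC124 versus DMSO; concentration-response curves classed by r2, magnitude and activity.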

[17] = S16 Schwann cell viability assay (CellTiter-Glo assay) (AID 624031);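 also: cellular ATP luminescence as a viability measure; series mostly up to about 58 µM; plate controls were DMSO-treated cells for no effect and cell-free wells for full effect; nearly all actives have a fitted effect of over 70% in size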
How it was run: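 Luminescent ATP read-out (CellTiter-Glo) after 24 h compound exposure of native S16 rat Schwann cells at 37 °C. Signals were normalized between cell-free wells and DMSO-treated cells, set as 0% activity.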

[18] = S16 Schwann cell PMP22 intronic element firefly luciferase assay (AID 624032);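 also: series mostly up to about 58 µM; plate controls were DMSO for no effect and PTC124 positive control mean for full effect; nearly all actives have a fitted effect of over 30% in size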
How it was run: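 Rat S16 Schwann cells stably carrying firefly luciferase driven by a PMP22 intronic element, in 10% FBS, treated 24 h at 37 C. ONE-Glo luminescence normalized to PTC124 control and DMSO (0%); curves classed by r2, magnitude and activity.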

Retinoic acid receptor RXR-alpha (Homo sapiens), sequence (P19793 whole entry, looked up): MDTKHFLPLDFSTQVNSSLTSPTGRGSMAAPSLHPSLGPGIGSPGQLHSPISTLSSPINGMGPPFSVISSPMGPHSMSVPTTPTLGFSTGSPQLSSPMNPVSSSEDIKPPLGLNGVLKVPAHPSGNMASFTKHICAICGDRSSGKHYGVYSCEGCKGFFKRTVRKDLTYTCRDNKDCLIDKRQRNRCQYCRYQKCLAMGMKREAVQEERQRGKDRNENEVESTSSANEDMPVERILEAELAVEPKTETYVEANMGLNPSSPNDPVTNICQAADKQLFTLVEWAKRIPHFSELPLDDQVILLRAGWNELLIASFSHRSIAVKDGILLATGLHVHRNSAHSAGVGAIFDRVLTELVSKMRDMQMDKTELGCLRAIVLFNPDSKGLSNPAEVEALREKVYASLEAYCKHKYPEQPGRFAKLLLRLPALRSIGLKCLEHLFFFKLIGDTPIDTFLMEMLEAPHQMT
Glucocorticoid receptor (Homo sapiens), sequence (P04150 whole entry, looked up): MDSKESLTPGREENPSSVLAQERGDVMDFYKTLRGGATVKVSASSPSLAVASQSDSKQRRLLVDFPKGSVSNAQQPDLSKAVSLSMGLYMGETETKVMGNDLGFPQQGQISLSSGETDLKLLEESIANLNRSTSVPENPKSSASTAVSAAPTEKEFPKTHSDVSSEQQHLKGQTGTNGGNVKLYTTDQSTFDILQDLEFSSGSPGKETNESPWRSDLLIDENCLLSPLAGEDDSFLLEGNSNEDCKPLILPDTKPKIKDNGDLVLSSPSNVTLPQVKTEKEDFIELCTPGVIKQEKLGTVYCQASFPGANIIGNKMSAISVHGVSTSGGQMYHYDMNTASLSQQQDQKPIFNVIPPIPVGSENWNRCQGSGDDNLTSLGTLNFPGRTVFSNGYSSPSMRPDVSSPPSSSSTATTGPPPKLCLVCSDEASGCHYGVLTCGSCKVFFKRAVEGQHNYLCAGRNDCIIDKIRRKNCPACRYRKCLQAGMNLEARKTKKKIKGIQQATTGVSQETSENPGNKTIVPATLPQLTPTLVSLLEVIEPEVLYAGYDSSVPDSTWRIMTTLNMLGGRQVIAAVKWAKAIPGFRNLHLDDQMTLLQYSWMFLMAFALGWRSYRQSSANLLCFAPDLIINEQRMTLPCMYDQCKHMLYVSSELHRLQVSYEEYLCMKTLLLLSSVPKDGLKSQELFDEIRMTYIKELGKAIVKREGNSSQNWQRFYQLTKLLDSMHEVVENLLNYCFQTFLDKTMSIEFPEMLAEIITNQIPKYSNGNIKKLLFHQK
Thyroid hormone receptor beta (Homo sapiens), sequence (P10828 whole entry, looked up): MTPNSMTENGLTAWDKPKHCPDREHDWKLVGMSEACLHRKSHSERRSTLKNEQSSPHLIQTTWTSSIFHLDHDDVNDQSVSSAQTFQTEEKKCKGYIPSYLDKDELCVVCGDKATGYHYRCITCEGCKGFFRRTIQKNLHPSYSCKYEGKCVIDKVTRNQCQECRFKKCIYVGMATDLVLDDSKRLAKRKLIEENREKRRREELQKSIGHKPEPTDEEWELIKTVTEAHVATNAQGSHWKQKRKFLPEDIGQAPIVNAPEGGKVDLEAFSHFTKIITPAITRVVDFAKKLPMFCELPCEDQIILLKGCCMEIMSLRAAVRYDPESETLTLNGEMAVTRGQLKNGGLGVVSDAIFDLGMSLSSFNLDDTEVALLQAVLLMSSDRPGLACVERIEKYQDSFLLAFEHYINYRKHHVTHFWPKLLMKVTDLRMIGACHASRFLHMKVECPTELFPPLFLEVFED
Vitamin D3 receptor (Homo sapiens), sequence (P11473 whole entry, looked up): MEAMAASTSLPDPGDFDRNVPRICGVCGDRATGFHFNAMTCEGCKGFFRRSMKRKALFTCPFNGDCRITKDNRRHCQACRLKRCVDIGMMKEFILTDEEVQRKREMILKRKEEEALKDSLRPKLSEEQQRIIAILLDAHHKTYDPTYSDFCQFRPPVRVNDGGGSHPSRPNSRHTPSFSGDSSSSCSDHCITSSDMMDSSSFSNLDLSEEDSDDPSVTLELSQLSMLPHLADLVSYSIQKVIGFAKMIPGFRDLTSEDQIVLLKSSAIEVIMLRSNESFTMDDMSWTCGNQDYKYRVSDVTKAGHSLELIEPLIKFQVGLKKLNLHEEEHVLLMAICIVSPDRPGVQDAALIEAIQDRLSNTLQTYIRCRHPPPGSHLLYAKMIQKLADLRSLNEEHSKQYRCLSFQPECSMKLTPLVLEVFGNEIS
Peroxisome proliferator-activated receptor gamma (Homo sapiens), sequence (P37231 whole entry, looked up): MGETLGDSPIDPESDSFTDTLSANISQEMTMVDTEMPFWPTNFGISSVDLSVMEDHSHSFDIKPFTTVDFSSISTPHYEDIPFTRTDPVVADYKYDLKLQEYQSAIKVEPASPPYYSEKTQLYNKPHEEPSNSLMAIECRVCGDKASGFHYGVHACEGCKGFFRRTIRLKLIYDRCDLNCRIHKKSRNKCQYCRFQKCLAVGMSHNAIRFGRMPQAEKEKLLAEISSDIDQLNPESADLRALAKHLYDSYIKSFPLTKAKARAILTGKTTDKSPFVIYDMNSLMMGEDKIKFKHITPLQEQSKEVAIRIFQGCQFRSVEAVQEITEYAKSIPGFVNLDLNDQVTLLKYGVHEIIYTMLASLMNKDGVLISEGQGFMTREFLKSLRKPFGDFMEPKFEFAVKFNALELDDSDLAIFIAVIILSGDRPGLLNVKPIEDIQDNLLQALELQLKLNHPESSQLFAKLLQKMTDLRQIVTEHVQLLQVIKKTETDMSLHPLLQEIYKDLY
Voltage-gated inwardly rectifying potassium channel KCNH2 (Homo sapiens), sequence (Q12809 whole entry, looked up): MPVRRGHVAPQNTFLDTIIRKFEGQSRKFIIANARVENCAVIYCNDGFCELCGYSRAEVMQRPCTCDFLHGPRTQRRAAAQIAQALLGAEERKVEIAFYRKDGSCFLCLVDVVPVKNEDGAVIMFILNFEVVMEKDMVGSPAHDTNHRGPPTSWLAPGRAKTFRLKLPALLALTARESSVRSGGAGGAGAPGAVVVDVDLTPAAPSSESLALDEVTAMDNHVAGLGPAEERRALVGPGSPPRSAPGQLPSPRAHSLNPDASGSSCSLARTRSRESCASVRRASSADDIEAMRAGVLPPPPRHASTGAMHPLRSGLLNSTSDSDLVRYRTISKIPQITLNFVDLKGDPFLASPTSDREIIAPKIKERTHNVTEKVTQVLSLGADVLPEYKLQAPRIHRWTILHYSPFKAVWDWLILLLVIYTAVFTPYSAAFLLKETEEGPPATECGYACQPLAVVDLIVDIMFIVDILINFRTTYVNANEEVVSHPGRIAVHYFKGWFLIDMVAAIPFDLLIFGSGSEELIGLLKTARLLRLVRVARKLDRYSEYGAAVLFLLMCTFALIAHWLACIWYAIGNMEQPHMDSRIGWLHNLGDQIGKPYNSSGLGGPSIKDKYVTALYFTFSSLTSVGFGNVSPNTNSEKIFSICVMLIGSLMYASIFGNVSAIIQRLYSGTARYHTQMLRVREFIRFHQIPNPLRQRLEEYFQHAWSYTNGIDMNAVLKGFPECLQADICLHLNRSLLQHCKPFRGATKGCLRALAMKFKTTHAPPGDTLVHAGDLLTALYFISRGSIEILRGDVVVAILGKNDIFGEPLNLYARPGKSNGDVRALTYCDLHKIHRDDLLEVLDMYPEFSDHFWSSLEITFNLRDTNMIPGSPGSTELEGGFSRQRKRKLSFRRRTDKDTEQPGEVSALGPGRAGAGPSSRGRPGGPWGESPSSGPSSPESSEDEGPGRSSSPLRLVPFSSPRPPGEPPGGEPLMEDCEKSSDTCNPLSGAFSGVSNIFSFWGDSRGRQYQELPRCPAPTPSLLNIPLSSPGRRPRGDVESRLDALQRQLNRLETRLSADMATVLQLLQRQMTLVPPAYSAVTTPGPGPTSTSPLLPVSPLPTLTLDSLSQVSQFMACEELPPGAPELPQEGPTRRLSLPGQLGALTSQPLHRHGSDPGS
Luciferin 4-monooxygenase (Photinus pyralis), sequence (P08659 whole entry, looked up): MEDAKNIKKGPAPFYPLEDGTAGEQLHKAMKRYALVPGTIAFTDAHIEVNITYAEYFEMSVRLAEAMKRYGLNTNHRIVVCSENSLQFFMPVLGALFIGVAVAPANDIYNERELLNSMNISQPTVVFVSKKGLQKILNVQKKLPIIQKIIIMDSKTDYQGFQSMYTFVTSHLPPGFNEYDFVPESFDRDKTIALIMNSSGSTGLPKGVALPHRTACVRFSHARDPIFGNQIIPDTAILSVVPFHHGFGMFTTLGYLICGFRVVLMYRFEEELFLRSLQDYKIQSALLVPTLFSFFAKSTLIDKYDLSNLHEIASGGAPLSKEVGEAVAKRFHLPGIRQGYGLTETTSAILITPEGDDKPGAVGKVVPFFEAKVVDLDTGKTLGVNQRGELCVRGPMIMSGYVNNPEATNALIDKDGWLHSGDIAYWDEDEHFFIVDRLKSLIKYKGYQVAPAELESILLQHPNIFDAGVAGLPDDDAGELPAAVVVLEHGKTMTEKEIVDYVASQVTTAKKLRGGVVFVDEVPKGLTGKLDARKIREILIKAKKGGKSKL
Peroxisome proliferator-activated receptor delta (Homo sapiens), sequence (Q03181 whole entry, looked up): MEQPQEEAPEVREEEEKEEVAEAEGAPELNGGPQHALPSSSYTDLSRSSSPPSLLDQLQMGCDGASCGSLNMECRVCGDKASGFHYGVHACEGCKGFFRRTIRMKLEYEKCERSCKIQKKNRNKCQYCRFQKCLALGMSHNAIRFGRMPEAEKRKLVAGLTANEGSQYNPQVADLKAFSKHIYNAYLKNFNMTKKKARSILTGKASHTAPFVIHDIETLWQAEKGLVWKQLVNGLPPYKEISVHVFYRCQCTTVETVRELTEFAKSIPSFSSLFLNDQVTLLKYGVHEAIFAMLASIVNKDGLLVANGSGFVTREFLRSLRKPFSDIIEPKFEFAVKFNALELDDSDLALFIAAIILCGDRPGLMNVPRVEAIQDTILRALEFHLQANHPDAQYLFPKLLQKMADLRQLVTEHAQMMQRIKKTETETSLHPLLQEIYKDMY

CN(C)C(=S)SC(=S)N(C)C
inactive: Potency [1] | Potency [3] | outcome [4] | Potency [5] | Potency [6] | outcome [7] | outcome [9] | outcome [10] | max response [12] -27.1% | activity change % (negative = inhibition) [13] 10.8% | Potency [14]
5.78%: max response [11]
6.78%: max response [2]
0.136%: max response [8]

CCCCCCc1ccc(O)cc1O
0.899% and 2.91%: max response [11]
-14.8% and 0.183%: max response [8]
inactive: activation [15] -1.17% and 14.5% | Potency [1] | outcome [4] | Potency [6] | outcome [7] | outcome [9] | outcome [10] | max response [12] -14.1% and -8.39% | activity change % (negative = inhibition) [13] -14.5% and -21.9% | Potency [14] | Potency [16] | Potency [17] | Potency [18]

OC[C@H]1O[C@@H](n2cnc3c(=S)nc[nH]c32)[C@H](O)[C@@H]1O
inactive: Potency [14]

CC(O)(P(=O)(O)O)P(=O)(O)O
-2.39%: max response [11]
-19.3%: max response [8]
inactive: Potency [5] | outcome [9] | outcome [10] | max response [12] -16.3% | activity change % (negative = inhibition) [13] -8.4% | Potency [16] | Potency [17]

CC(=O)OCC(=O)[C@@]1(O)CC[C@H]2[C@@H]3CCC4=CC(=O)C=C[C@]4(C)[C@H]3[C@@H](O)C[C@@]21C
inactive: Potency [14]

C[C@H]1C[C@H]2[C@@H]3CCC4=CC(=O)C=C[C@]4(C)[C@@]3(Cl)[C@@H](O)C[C@]2(C)[C@@]1(O)C(=O)CO
inactive: Potency [1] | outcome [4] | Potency [5] | Potency [6] | outcome [7] | outcome [10] | max response [12] -25.7% | activity change % (negative = inhibition) [13] 1.92% | Potency [14] | Potency [16] | Potency [18]
10.8%: max response [11]

CCOC(=O)c1cccc(N)c1
inactive: Potency [14] | Potency [16] | Potency [17] | Potency [18]

CCCCC1=NC2(CCCC2)C(=O)N1Cc1ccc(-c2ccccc2-c2nn[nH]n2)cc1
inactive: Potency [14] | Potency [16] | Potency [17] | Potency [18]

COc1cc(-c2ccc(=O)[nH]n2)ccc1OC(F)F
inactive: Potency [14] | Potency [16] | Potency [17]

CC(C)(CO)[C@@H](O)C(=O)NCCCO
inactive: Potency [14] | Potency [16] | Potency [17] | Potency [18]

CC(=O)N(O)CCCCCNC(=O)CCC(=O)N(O)CCCCCNC(=O)CCC(=O)N(O)CCCCCN
inactive: Potency [14] | Potency [16] | Potency [17] | Potency [18]

Cc1c(C(N)=O)cc([N+](=O)[O-])cc1[N+](=O)[O-]
inactive: Potency [14] | Potency [16] | Potency [17] | Potency [18]

Source: PubChem BioAssay (NCATS)
